Tests used:
Test in all cases: DAPPL (digital affinity profiling via proximity ligation, sequencing); 10 mM Tris-HCl pH 7.5, 50 mM NaCl, 1 mM DTT, 4% glycerol, room temperature, 30 min; GST-TFs on glutathione beads, 16-mer random dsDNA library, 0.1% formaldehyde crosslink after washing; high values mean tight binding
Conditions in all cases: protein: recombinant; tags: N-terminal GST; dsDNA, one strand shown
[1] = target: ELF1 (Homo sapiens, UniProt P32519 1-619)
Procedure, shortened: (§1)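 GST fusions of human transcription factors were expressed in yeast and captured with glutathione beads. Once given DNA barcodes and pooled alongside a tag-only sample, they were incubated for 30 min at room temperature with 200 nmole of a random double-stranded 16-mer DNA library in Tris/NaCl/DTT/glycerol buffer, then washed, crosslinked (0.1% formaldehyde), proximity-ligated, PCR-amplified and sequenced on an Illumina NextSeq500. The binding signal of each hexamer is its read frequency for a factor divided by its frequency for the tag-only sample.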

[2] = target: T1, FEV (Homo sapiens, UniProt Q99581 1-238)
T1 sequence: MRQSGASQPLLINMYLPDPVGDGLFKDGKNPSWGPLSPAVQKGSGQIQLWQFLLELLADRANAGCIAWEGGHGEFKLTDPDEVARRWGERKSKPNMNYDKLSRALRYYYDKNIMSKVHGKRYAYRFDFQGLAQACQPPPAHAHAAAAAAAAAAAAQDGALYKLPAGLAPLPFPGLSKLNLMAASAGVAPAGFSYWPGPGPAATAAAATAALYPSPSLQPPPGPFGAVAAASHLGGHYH
Procedure, shortened: as §1

[3] = target: ETV5 (Homo sapiens, UniProt P41161 1-510)
ETV5, sequence (P41161 whole entry): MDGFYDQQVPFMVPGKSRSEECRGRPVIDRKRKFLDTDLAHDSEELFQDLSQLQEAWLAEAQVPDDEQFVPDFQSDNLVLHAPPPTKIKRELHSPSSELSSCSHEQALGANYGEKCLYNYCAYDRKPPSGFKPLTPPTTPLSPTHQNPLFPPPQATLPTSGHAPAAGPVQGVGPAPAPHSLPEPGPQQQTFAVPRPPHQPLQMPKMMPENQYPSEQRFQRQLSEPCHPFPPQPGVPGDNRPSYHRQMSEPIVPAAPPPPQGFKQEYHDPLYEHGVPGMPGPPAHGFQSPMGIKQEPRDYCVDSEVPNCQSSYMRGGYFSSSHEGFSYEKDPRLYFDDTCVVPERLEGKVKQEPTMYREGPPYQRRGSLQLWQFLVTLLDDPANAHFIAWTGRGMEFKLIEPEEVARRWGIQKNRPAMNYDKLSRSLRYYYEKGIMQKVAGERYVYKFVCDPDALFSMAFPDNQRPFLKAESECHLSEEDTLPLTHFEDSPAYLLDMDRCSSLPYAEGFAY
Procedure, shortened: as §1

[4] = target: ELF4 (Homo sapiens, UniProt Q99607 1-663)
ELF4, sequence (Q99607 whole entry): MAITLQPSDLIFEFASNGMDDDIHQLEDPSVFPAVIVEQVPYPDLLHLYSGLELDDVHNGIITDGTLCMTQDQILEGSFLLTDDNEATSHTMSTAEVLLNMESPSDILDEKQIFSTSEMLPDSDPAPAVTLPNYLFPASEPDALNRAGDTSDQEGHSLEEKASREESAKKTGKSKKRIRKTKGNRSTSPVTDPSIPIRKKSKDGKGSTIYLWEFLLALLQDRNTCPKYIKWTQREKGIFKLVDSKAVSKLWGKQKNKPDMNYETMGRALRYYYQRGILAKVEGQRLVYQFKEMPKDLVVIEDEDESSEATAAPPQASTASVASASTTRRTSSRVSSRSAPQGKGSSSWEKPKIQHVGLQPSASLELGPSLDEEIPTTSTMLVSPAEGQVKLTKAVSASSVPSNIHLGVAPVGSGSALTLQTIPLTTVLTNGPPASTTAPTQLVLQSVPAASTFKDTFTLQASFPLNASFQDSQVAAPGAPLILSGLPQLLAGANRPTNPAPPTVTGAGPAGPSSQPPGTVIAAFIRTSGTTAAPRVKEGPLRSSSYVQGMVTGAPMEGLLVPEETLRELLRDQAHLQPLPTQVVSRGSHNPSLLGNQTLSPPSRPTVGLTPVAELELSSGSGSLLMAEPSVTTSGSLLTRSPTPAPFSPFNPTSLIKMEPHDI
Procedure, shortened: as §1

[5] = target: T2, ELF3 (Homo sapiens, UniProt P78545 1-371)
T2 sequence: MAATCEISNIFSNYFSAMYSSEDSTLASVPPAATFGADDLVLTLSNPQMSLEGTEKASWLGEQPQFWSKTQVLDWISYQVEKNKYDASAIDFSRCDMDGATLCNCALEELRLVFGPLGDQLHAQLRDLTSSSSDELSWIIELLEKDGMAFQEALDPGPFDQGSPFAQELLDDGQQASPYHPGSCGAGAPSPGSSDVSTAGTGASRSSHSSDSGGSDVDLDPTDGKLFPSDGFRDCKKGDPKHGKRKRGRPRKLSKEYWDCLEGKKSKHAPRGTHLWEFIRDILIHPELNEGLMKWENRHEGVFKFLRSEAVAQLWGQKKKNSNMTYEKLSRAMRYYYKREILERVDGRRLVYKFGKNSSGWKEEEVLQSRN
Procedure, shortened: as §1

[6] = target: ETV1 (Homo sapiens, UniProt P50549 1-477)
ETV1, sequence (P50549 whole entry): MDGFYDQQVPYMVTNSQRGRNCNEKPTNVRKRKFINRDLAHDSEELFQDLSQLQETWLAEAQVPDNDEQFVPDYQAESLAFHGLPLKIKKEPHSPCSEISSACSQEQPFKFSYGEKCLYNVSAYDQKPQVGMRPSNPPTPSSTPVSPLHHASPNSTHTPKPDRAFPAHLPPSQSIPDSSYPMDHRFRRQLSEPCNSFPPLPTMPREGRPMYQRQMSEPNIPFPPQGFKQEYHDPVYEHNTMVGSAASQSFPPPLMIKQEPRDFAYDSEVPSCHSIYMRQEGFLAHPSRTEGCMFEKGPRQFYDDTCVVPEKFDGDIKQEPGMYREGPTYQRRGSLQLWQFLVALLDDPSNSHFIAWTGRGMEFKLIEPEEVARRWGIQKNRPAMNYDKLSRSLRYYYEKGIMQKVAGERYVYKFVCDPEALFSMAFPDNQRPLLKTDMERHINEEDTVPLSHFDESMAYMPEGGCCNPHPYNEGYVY
Procedure, shortened: as §1

[7] = target: T3, ERF (Homo sapiens, UniProt P50548 1-548)
T3 sequence: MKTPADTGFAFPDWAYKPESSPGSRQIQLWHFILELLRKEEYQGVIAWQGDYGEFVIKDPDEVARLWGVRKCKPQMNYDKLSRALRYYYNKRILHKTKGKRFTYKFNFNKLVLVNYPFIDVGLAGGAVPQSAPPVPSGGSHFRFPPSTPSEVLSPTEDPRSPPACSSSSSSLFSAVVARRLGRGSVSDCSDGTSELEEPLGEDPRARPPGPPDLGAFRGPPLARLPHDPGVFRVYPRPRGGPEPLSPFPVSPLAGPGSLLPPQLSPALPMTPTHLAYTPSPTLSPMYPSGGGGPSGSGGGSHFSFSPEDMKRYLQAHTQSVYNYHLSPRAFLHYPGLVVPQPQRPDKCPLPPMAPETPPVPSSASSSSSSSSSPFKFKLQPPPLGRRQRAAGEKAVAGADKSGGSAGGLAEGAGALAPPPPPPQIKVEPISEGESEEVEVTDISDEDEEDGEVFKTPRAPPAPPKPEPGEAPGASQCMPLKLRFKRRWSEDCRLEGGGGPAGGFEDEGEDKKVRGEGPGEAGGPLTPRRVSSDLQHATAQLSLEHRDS
Procedure, shortened: as §1

[8] = target: T4, ETV3L (Homo sapiens, UniProt Q6ZN32 1-361)
T4 sequence: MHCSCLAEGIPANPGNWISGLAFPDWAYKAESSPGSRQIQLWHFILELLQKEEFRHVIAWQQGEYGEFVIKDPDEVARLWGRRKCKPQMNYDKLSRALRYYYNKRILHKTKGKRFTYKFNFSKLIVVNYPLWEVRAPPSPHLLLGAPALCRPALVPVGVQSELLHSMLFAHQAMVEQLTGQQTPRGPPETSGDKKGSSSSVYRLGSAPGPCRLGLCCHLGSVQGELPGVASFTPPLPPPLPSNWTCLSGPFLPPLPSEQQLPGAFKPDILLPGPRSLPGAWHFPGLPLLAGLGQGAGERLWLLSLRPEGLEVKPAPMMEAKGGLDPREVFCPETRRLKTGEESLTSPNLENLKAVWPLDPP
Procedure, shortened: as §1

[9] = target: T5, ETV3 (Homo sapiens, UniProt P41162-2 1-143)
T5 sequence: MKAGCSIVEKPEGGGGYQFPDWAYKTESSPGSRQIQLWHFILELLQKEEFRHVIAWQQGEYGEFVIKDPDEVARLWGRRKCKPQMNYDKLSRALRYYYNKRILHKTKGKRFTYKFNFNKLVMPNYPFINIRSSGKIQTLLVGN
Procedure, shortened: as §1

[10] = target: T6, GABPA (Homo sapiens, UniProt Q06546 1-454)
T6 sequence: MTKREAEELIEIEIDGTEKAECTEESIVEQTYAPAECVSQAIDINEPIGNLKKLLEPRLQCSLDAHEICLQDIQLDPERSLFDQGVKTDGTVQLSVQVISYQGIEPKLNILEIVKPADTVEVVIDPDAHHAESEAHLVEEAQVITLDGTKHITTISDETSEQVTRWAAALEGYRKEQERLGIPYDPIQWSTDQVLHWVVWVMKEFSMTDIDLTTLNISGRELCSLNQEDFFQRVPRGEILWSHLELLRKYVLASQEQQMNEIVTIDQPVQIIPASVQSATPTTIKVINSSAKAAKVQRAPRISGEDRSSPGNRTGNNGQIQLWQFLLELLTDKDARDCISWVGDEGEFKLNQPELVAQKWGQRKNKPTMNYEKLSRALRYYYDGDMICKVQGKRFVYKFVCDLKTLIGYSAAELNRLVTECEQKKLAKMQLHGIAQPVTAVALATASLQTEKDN
Procedure, shortened: as §1

[11] = target: T7, EHF (Homo sapiens, UniProt Q9NZC4 1-300)
T7 sequence: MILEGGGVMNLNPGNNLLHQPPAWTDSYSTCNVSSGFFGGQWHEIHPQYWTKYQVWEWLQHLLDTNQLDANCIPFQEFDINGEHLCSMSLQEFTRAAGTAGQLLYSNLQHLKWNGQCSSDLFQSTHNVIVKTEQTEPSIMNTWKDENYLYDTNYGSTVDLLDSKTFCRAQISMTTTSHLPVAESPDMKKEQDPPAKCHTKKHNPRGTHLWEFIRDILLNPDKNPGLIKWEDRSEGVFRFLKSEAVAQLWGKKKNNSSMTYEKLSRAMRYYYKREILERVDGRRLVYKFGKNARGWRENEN
Procedure, shortened: as §1

[12] = target: T8, ELK4 (Homo sapiens, UniProt P28324-2 1-405)
T8 sequence: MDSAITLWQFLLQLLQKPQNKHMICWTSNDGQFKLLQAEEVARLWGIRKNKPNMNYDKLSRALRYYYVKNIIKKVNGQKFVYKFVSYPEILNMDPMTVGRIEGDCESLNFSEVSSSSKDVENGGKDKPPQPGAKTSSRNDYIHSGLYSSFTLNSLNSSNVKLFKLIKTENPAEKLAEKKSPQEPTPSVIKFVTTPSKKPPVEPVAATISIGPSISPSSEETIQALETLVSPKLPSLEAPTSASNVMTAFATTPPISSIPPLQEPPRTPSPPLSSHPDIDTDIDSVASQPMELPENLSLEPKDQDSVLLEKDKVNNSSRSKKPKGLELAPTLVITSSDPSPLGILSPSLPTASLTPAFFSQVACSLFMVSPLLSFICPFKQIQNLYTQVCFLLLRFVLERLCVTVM
Procedure, shortened: as §1

[13] = target: T9, ETS2 (Homo sapiens, UniProt P15036 1-469)
T9 sequence: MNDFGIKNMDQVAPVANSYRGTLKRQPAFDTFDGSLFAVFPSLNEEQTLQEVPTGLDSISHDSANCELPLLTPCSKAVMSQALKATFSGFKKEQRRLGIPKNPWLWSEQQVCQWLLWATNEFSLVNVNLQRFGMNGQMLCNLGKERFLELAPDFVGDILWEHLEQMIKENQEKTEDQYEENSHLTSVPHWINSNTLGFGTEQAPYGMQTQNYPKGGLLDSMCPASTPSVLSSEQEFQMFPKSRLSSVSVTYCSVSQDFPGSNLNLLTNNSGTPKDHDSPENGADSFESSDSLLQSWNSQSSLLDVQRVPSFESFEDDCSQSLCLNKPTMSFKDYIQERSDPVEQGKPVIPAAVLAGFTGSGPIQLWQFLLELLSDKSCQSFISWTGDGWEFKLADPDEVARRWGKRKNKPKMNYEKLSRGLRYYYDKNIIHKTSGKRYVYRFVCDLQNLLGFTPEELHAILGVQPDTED
Procedure, shortened: as §1

[14] = target: T10, ETV7 (Homo sapiens, UniProt Q9Y603 1-341)
T10 sequence: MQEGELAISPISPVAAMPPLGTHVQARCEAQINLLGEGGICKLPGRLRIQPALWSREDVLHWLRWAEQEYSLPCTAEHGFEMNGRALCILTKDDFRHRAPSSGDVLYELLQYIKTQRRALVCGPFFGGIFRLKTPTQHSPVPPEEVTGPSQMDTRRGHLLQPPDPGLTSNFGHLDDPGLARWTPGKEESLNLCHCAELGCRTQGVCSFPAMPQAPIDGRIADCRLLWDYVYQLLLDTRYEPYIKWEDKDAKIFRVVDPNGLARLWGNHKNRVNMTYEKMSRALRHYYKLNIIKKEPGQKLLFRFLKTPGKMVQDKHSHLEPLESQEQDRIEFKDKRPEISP
Procedure, shortened: as §1

ELF1, sequence (P32519 whole entry, the tested form may be a part): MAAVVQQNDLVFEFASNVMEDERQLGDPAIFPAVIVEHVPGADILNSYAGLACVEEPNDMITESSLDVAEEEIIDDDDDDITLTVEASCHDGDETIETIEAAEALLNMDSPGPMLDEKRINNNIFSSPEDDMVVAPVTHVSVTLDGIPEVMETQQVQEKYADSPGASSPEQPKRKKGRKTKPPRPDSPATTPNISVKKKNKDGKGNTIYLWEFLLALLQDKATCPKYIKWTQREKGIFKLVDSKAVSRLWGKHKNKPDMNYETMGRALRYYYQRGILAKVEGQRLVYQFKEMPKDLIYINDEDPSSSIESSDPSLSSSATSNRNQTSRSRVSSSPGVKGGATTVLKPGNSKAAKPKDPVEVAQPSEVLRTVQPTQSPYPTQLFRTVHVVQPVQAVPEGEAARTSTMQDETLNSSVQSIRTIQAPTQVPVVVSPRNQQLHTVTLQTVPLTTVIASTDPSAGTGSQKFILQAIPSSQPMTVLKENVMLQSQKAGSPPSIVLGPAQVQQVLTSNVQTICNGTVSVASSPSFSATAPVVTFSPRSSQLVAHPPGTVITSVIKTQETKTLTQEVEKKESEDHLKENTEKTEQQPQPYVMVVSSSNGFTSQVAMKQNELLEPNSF

| Sequence | binding signal [1] | binding signal [2] | binding signal [3] | binding signal [4] | binding signal [5] | binding signal [6] | binding signal [7] | binding signal [8] | binding signal [9] | binding signal [10] | binding signal [11] | binding signal [12] | binding signal [13] | binding signal [14] |
| --- | --- | --- | --- | --- | --- | --- | --- | --- | --- | --- | --- | --- | --- | --- |
| GCACAC | 1.02 fold enrichment (6-mer frequency, TF over GST control) | 1.02 fold enrichment (6-mer frequency, TF over GST control) | 1.02 fold enrichment (6-mer frequency, TF over GST control) | 1.05 fold enrichment (6-mer frequency, TF over GST control) | 1.03 fold enrichment (6-mer frequency, TF over GST control) | 1 fold enrichment (6-mer frequency, TF over GST control) | 1.12 fold enrichment (6-mer frequency, TF over GST control) | 1.04 fold enrichment (6-mer frequency, TF over GST control) | 1.05 fold enrichment (6-mer frequency, TF over GST control) |  |  |  |  |  |
| CCAAGC | 1.04 fold enrichment (6-mer frequency, TF over GST control) |  | 1.09 fold enrichment (6-mer frequency, TF over GST control) | 1.07 fold enrichment (6-mer frequency, TF over GST control) | 1.2 fold enrichment (6-mer frequency, TF over GST control) |  |  | 1.01 fold enrichment (6-mer frequency, TF over GST control) | 1.03 fold enrichment (6-mer frequency, TF over GST control) | 1.06 fold enrichment (6-mer frequency, TF over GST control) | 1.02 fold enrichment (6-mer frequency, TF over GST control) | 1.03 fold enrichment (6-mer frequency, TF over GST control) | 1.03 fold enrichment (6-mer frequency, TF over GST control) | 1.06 fold enrichment (6-mer frequency, TF over GST control) |
